{
  "source": "PubChem BioAssay",
  "data": [
    {"tested_on": "Lefty1", "assay": "Lefty1 protein binding to printed compounds – biochemical, small-molecule microarray, 635/667 nm fluorescence, primary screen (AID 1139)", "conditions": "fluorescence 635/667, higher = more signal", "values": [
      {"smiles": "COc1ccc(C(O)C2C=CC3C(=O)N(Cc4ccccc4)C(=O)C3N2n2cnnc2)cc1OCc1ccccc1", "note": "(stereo not drawn)", "composite z-score": 0.341},
      {"smiles": "COC(=O)[C@@]1(Cc2ccc(OC)cc2)[C@H]2c3cc(C(=O)N4CCCC4)n(Cc4ccc(C)c(F)c4F)c3C[C@H]2CN1C(=O)c1ccccc1", "composite z-score": -0.161},
      {"smiles": "CC(=O)NCCCC[C@@H]1NC(=O)[C@H]2C[C@@H](C(=O)NCCCCCCNC(=O)CS)[C@@H](c3ccc(O)cc3)N2C1=O", "composite z-score": -0.712},
      {"smiles": "COCCOC(=O)N1C(=O)[C@@]2(c3cc(C#CC4(O)CCCCCC4)ccc31)[C@H](c1ccc(OCCO)cc1)N1[C@H](c3ccccc3)[C@H](c3ccccc3)OC(=O)[C@H]1[C@@H]2C(=O)N1CCN(c2ncccn2)CC1", "composite z-score": 0.651},
      {"smiles": "CCCCCN1CC=CC23O[C@@H]4/C=C\\CCC(C)OC(=O)C4[C@H]2C(=O)N(C(C)CO)[C@@H]3C1=O", "note": "(stereo partly drawn)", "composite z-score": 0.696},
      {"smiles": "COc1ccc(C#Cc2ccc3c(c2)[C@]2(C(=O)N3)[C@H](C(=O)NC[C@H](O)c3ccccc3)[C@H]3C(=O)O[C@H](c4ccccc4)[C@H](c4ccccc4)N3[C@@H]2c2ccc(O)cc2)cc1", "composite z-score": 0.767},
      {"smiles": "COc1ccc(C#Cc2ccc3c(c2)[C@]2(C(=O)N3)[C@H](c3ccccc3OCCO)N3[C@H](c4ccccc4)[C@H](c4ccccc4)OC(=O)[C@H]3[C@@H]2C(=O)Nc2nc3ccccc3s2)cc1", "composite z-score": 1.33},
      {"smiles": "CN1C(=O)C2C=CC(C(O)c3ccco3)N(Nc3ccccc3)C2C1=O", "note": "(stereo not drawn)", "composite z-score": 0.332}
    ]},
    {"tested_on": "wheat germ agglutinin (Triticum aestivum), Alexa647-labelled", "assay": "Alexa647-WGA lectin binding to printed small molecules – biochemical, small-molecule microarray, 635/667 nm fluorescence, artefact control for SMM control-protein annotation, profiling panel (AID 1140);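 further: score merges 667 nm feature emission with signal to noise over triplicate slides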", "conditions": "WGA-A647 binding, 635 nm fluorescence, higher = more signal", "values": [
      {"smiles": "COCCOC(=O)N1C(=O)[C@@]2(c3cc(C#CCC(C(=O)OC)C(=O)OC)ccc31)[C@H](c1ccccc1OCCO)N1[C@H](c3ccccc3)[C@H](c3ccccc3)OC(=O)[C@H]1[C@@H]2C(=O)N1CCN(c2ncccn2)CC1", "composite z-score": 0.63},
      {"smiles": "C=CCC(OC(C)=O)[C@@H]1[C@@H](N(Cc2ccc(-c3ccccc3)cc2)C(=O)c2cccc3ccccc23)c2cc(OCCCO)ccc2N1C(=O)c1ccc(-c2ccccc2)cc1", "note": "(stereo partly drawn)", "composite z-score": 0.556},
      {"smiles": "O=C(NCCO)C1=C[C@H](Oc2ccccc2I)[C@@H](O)[C@H](N(Cc2ccco2)C(=O)Cc2ccccc2)C1", "composite z-score": -0.109},
      {"smiles": "C#C[C@H](O[Si](C#Cc1ccc(Oc2ccccc2)cc1)(C(C)C)C(C)C)c1ccccc1", "composite z-score": 0.0936},
      {"smiles": "CC1CC/C=C\\[C@H]2OC34C=CCN(Cc5ccccc5)C(=O)[C@H]3N(CCCO)C(=O)[C@@H]4C2C(=O)O1", "note": "(stereo partly drawn)", "composite z-score": -0.176},
      {"smiles": "CCOC(=O)C[C@H]1[C@H](OC(=O)c2ccc(C(=O)c3ccccc3)cc2)[C@@H](NC(=O)c2ccccc2)c2cc(OCCCO)ccc2N1C(=O)Cc1ccc(OC)cc1", "composite z-score": -0.0653},
      {"smiles": "CC(C)CNC(=O)[C@@]1(Cc2ccccc2I)c2ccccc2C(=O)N(C2CCCCC2)[C@H]1c1ccc(CO)cc1", "composite z-score": 0.84},
      {"smiles": "Cc1ccc(S[C@]2(C(=O)NCCCN(C)C)CC(=O)N(Cc3ccccc3C(F)(F)F)[C@@H]2c2ccc(CO)cc2)cc1", "composite z-score": 0.427},
      {"smiles": "C=CC[C@]1(C(=O)NCCCOC)N=C(c2ccc(OCCCO)cc2)O[C@H]1c1ccccc1CN=[N+]=[N-]", "composite z-score": 0.934},
      {"smiles": "Cc1ccc(S[C@]2(C(=O)NCCCN(C)C)CC(=O)N(Cc3cc(C(F)(F)F)cc(C(F)(F)F)c3)[C@@H]2c2ccc(CO)cc2)cc1", "composite z-score": 0.0796},
      {"smiles": "CCCC[C@H]1OB(O)C[C@H]2C1=C(COC)Cn1c(=O)n(-c3ccccc3)c(=O)n12", "composite z-score": 0.435},
      {"smiles": "COc1ccc(/C=C/C=O)cc1", "composite z-score": -0.367},
      {"smiles": "NC(=O)NCC#Cc1ccc2c(c1)[C@]1(C(=O)N2)[C@H](c2ccccc2OCCO)N2[C@H](c3ccccc3)[C@H](c3ccccc3)OC(=O)[C@H]2[C@@H]1C(=O)Nc1nc2ccccc2s1", "composite z-score": 0.89},
      {"smiles": "C=CCC(OC(C)=O)[C@@H]1[C@@H](N(Cc2ccc(-c3ccccc3)cc2)C(=O)c2ccc(-c3ccccc3)cc2)c2cc(OCCCO)ccc2N1C(=O)Cc1ccc2ccccc2c1", "note": "(stereo partly drawn)", "composite z-score": 0.0685},
      {"smiles": "Cc1ccc(N2C(=O)c3ccccc3[C@@H](C(=O)NC3CC3)[C@@H]2c2ccc(CO)cc2)nc1", "composite z-score": -0.0414},
      {"smiles": "COCCCNC(=O)[C@@]1(C)c2ccccc2C(=O)N(C(C)C)[C@H]1c1ccc(CO)cc1", "composite z-score": 0.342},
      {"smiles": "COC(=O)[C@@]1(Cc2ccc(OC)cc2)[C@@H]2C(=CC(=O)[C@H]2CC(=O)C(=O)N2CCCC2)CN1C(=O)c1ccccc1", "composite z-score": 0.357},
      {"smiles": "C=C(COC)/C(=C/C[C@@H](OC(=O)c1ccncc1)c1ccc(CO)o1)c1cc(C(=O)OC)ccc1OC", "composite z-score": 0.707},
      {"smiles": "NC(=O)NCC#Cc1ccc2c(c1)[C@]1(C(=O)N2)[C@H](C(=O)Nc2nc3ccccc3s2)[C@H]2C(=O)O[C@H](c3ccccc3)[C@H](c3ccccc3)N2[C@@H]1c1ccccc1OCCO", "composite z-score": 1.1},
      {"smiles": "COc1ccc(C(=O)Nc2ccc(CN3C(=O)[C@]4(O[C@H](CCO)[C@@H]([Si](C)(C)c5ccc(OC)cc5)[C@@H]4C)c4ccccc43)cc2)cc1", "composite z-score": 0.526},
      {"smiles": "COc1cc2c(cc1OC)CN(C(=O)[C@@H]1[C@H]3C(=O)O[C@H](c4ccccc4)[C@H](c4ccccc4)N3[C@H](c3ccc(O)cc3)[C@@]13C(=O)Nc1ccccc13)CC2", "composite z-score": 0.965},
      {"smiles": "[N-]=[N+]=Nc1ccccc1[C@@H]1OC(c2ccc(OCCCO)cc2)=N[C@]1(CCS(=O)(=O)c1ccccc1)C(N)=O", "composite z-score": 0.881},
      {"smiles": "COC(=O)[C@@]1(Cc2ccc(F)cc2)[C@H]2c3cc(C(=O)N4CCCC4)n(CCCNc4ncc(C(F)(F)F)cc4Cl)c3C[C@H]2CN1C(=O)c1ccccc1", "composite z-score": 1.03},
      {"smiles": "[N-]=[N+]=Nc1ccccc1[C@@H]1OC(c2ccc(OCCCO)cc2)=N[C@]1(Cc1ccccc1)C(=O)N1CCOCC1", "composite z-score": 0.923},
      {"smiles": "C=CCC(OC(C)=O)[C@@H]1[C@@H](N(Cc2ccc(-c3ccccc3)cc2)C(=O)Cc2ccc(OC)cc2)c2cc(OCCCO)ccc2N1C(=O)Cc1ccc2ccccc2c1", "note": "(stereo partly drawn)", "composite z-score": 0.182},
      {"smiles": "CC1(C)C2C=C(C(O)C3C=CC4C(=O)NC(=O)C4N3Nc3ccc(Cl)cc3Cl)C[C@@H]1C2", "note": "(stereo partly drawn)", "composite z-score": 0.698},
      {"smiles": "CO[C@H]1O[C@H](CO)[C@@H](OC(=O)Nc2cccc(F)c2)[C@H](OC(=O)Nc2ccccc2)[C@@H]1OC(=O)Nc1ccccc1", "composite z-score": 1.27},
      {"smiles": "COc1ccc(C(O)C2C=CC3C(=O)N(Cc4ccccc4)C(=O)C3N2n2cnnc2)cc1OCc1ccccc1", "note": "(stereo not drawn)", "composite z-score": 0.194},
      {"smiles": "COC(=O)[C@@]1(Cc2ccc(OC)cc2)[C@H]2c3cc(C(=O)N4CCCC4)n(Cc4ccc(C)c(F)c4F)c3C[C@H]2CN1C(=O)c1ccccc1", "composite z-score": 1.32},
      {"smiles": "CC(=O)NCCCC[C@@H]1NC(=O)[C@H]2C[C@@H](C(=O)NCCCCCCNC(=O)CS)[C@@H](c3ccc(O)cc3)N2C1=O", "composite z-score": 0.485},
      {"smiles": "COCCOC(=O)N1C(=O)[C@@]2(c3cc(C#CC4(O)CCCCCC4)ccc31)[C@H](c1ccc(OCCO)cc1)N1[C@H](c3ccccc3)[C@H](c3ccccc3)OC(=O)[C@H]1[C@@H]2C(=O)N1CCN(c2ncccn2)CC1", "composite z-score": 0.458},
      {"smiles": "CCCCCN1CC=CC23O[C@@H]4/C=C\\CCC(C)OC(=O)C4[C@H]2C(=O)N(C(C)CO)[C@@H]3C1=O", "note": "(stereo partly drawn)", "composite z-score": -0.721},
      {"smiles": "COc1ccc(C#Cc2ccc3c(c2)[C@]2(C(=O)N3)[C@H](C(=O)NC[C@H](O)c3ccccc3)[C@H]3C(=O)O[C@H](c4ccccc4)[C@H](c4ccccc4)N3[C@@H]2c2ccc(O)cc2)cc1", "composite z-score": 0.947},
      {"smiles": "COc1ccc(C#Cc2ccc3c(c2)[C@]2(C(=O)N3)[C@H](c3ccccc3OCCO)N3[C@H](c4ccccc4)[C@H](c4ccccc4)OC(=O)[C@H]3[C@@H]2C(=O)Nc2nc3ccccc3s2)cc1", "composite z-score": 0.828},
      {"smiles": "CN1C(=O)C2C=CC(C(O)c3ccco3)N(Nc3ccccc3)C2C1=O", "note": "(stereo not drawn)", "composite z-score": 0.594}
    ]}
  ]
}
